Screens from PubChem BioAssay.
Hits are enriched below; roughly 12% of the tested compounds scored in any of these assays.
WT yeast gro inh – growth inhibition of WT yeast, mitochondrial fusion screen; mitochondrial fusion phenotypic screen, WT strain; inhibition, % at 10 µM; 2.1% of 190,000 active; AID 1362; in the data active = inhibition above about 58%; tested in S. cerevisiae
L major viab – reduces viability of Leishmania major promastigotes; 9% of 200,000 active; inhibition, % at 10 µM; resazurin fluorescence viability; in the data active = inhibition above about 50%;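 note: promastigotes grown with compound for 44 hours at 28 °C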
CHOP inhibitor – inhibitors of CHOP induction in ER stress response; 3.8% of 220,000 active; AID 2732; CHO-K1 CHOP-promoter luciferase, tunicamycin-induced, 15-18 h; inhibition, % at 10 µM;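 active = compounds that reduced the stress-induced luciferase reporter signal by more than about 70% of percent inhibition, limit read from the data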;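 note: 0% = tunicamycin plus vehicle and 100% = wells without tunicamycin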
Arbovirus anti – antivirals against arbovirus infection; arbovirus infection cell-based antiviral screen; inhibition, % at 10 µM; 0.37% of 200,000 active; in the data active = inhibition above about 30%
The depositor's hits bear a star; x = no result given.

SMILES	WT yeast gro inh	L major viab	CHOP inhibitor	Arbovirus anti
CC1CCC(C(C)C)C(OC(=O)COC(=O)c2cccn2C)C1 (stereo not drawn)	74*	12	5	-1
CN1CCN(NC(=O)c2ccc(F)cc2)CC1	2	-5	-18	-1
CC(C)(c1ccccc1)c1ccc(OCC(O)CNC2CCN(Cc3ccccc3)CC2)cc1 (stereo not drawn)	93	101*	11	-29
COc1ccc(-c2cc(-c3cccs3)c(C#N)c(SCC(=O)NCc3ccccc3OC)n2)cc1	1	91*	14	-18
COc1cccc(CC2(CO)CCCN(Cc3ccc(C)s3)C2)c1 (stereo not drawn)	8	67*	22	-4
CCOc1ccc2nc(NCCCNS(=O)(=O)c3ccc(C)cc3)c(C#N)cc2c1	5	-2	49	-4
Cc1ccc(OCC(=O)Nc2ccccc2N2CCCC2)c(C)c1	66*	2	55	7
Cc1ccccc1OCc1nc(-c2ccc(NC(=O)c3cccs3)cc2)no1	21	71*	56	3
O=C(CSc1nnnn1-c1ccccc1)CC(=O)Nc1ccc(Cl)cc1	29	-6	30	-5
COc1cc([N+](=O)[O-])ccc1NC(=S)Nc1cc(C(=O)OC(C)C)cc(C(=O)OC(C)C)c1	8	18	85*	-6
COc1cccc(/C=C/C(=C2\C(=O)N(c3ccccc3)N=C2C)c2ccc(Br)cc2)c1OC	x	99*	x	x
CCC(CO)NCc1ccc(OCC(=O)Nc2cccc(C(F)(F)F)c2)c(OC)c1 (stereo not drawn)	-2	95*	23	-13
Cc1cnc(NS(=O)(=O)c2ccccc2)c(Br)c1	x	x	13	x
Cn1nc(-c2ccccc2)cc1NC(=O)c1cccs1	x	x	-9	x
CCOc1ccc(N2C(=O)/C(=C/c3cc(OC)c(OC)c(OC)c3)N(CC(=O)OC)C2=S)cc1	18	100*	-17	10
Clc1cccc(Cl)c1/C=C/c1nc2ccccc2[nH]1	81*	98*	42	-13
Cc1ccc(NC(=O)CN(c2ccc(Cl)cc2)S(=O)(=O)c2cc([N+](=O)[O-])ccc2Cl)cc1	30	59*	30	-2
CCc1ccc(C(C)NC(=O)Cn2cnc3c(=O)n(C)c(=O)n(C)c32)cc1 (stereo not drawn)	-4	0	6	3
CCOc1ccc(CNC(=S)N/N=C/c2ccncc2)cc1	37	-2	27	-10
O=C(CSc1ncnc2scc(-c3ccccc3)c12)N1CCN(c2ccccc2F)CC1	11	55*	13	6
CC(C)OC(=O)c1cccc(-c2ccc(C=O)o2)c1	14	88*	36	5
Cc1c(C)n(CC(O)CNCCO)c2ccccc12 (stereo not drawn)	15	-10	-4	6
S=C(NCc1ccccc1)N1CCn2cccc2C1c1cccnc1 (stereo not drawn)	-25	91*	-14	34*
Cc1nnc(N/N=C\c2ccc(-c3ccccc3[N+](=O)[O-])o2)n1N	-6	58*	-11	-6
COCCCN(C(=S)Nc1cc(C)cc(C)c1)C(C)c1ccncc1 (stereo not drawn)	4	82*	17	-5
SMILES	WT yeast gro inh	L major viab	CHOP inhibitor	Arbovirus anti
COc1ccc(-c2nc(C#N)c(NCc3ccc(F)cc3)o2)cc1OC	-4	11	-3	20
O=C1COc2ccc(C(=O)CSc3nc4ccccc4c(=O)n3-c3ccc(Cl)c(Cl)c3)cc2N1	-2	4	57	-30
Cc1cc(C)n2c(=O)c3ccc(Cl)cc3nc2c1C#N	53	-6	-16	2
N#Cc1ccc(OCC(=O)N/N=C2/CC(c3ccccc3)Oc3ccccc32)cc1 (stereo not drawn)	-3	53*	52	-11
O=C1Nc2ccccc2Oc2cc([N+](=O)[O-])cc(Oc3ccccc3)c21	54	15	21	-5
CSc1cccc(NC(=O)C(C)C)c1	9	8	12	-3
CCN(CC)CCSc1nc(O)c(-c2ccccc2)c(=O)n1-c1ccccc1	-1	-3	-17	3
CN(C)c1ccc(C2CC(c3ccccc3)=Nc3nc(-c4ccccc4)cn32)cc1 (stereo not drawn)	-5	91*	17	-8
CCCS(=O)(=O)N1CCN(S(=O)(=O)c2ccc(F)cc2)CC1	-11	3	-4	6
Nc1cc(=O)[nH]c(N2CCN(c3ccccc3)CC2)n1	2	-1	4	2
CCOc1nc2ccccc2cc1C=O	4	7	-22	-9
CCSc1nc2ccccc2n1CC(=O)O	-9	-4	8	-4
CCCN(CCC)S(=O)(=O)c1ccc2c(c1)CCCN2C(C)=O	-6	-7	-42	7
O=C(Cn1cnc2c(nnn2Cc2ccccc2)c1=O)N1CCCc2ccccc21	2	-8	22	2
CC(OC(=O)c1c2c(nc3ccccc13)/C(=C\c1ccc3c(c1)OCO3)CCC2)C(=O)Nc1ccc(S(N)(=O)=O)cc1 (stereo not drawn)	6	14	8	-35
COCCNCCCCOc1ccccc1-c1ccccc1	-8	52*	-13	-20
Cc1ncn(-c2ccc(C(=O)Oc3ccccc3)cn2)n1	-11	-8	16	3
CCOc1cc(NC(=O)c2ccco2)c(OCC)cc1NC(=O)COc1ccccc1C	x	-5	x	x
CC(=O)OCC(=O)[C@H]1CC[C@H]2[C@@H]3CCC4=CC(=O)CC[C@]4(C)[C@H]3CC[C@]12C	5	100*	39	6
Cc1[nH]c2ccccc2c1/C=C(\C#N)C(=O)NC(C)c1ccccc1 (stereo not drawn)	85*	1	9	10
NNC(=O)c1nc[nH]c1C(=O)Nc1ccccc1[N+](=O)[O-]	12	19	-22	-6
Cc1cc(C)cc(C(=O)NCC(=O)OCC(=O)Nc2cccnc2Cl)c1	-10	-5	15	4
COC(=O)c1c(C)[nH]c(C(=O)/C=C/c2ccccc2)c1C	-2	5	76*	-11
CCc1[nH]nc2c1C(C1C=CCCC1)C(C#N)=C(N)O2 (stereo not drawn)	0	97*	41	-15
CCOC(=O)CP(=O)(c1ccccc1)c1ccccc1	20	-2	-26	1
COc1ccc(-c2c(C)oc3c(CN4CCN(CCO)CC4)c(O)ccc3c2=O)cc1OC	-1	99*	12	13
COc1ccc(C(CC(=O)Nc2ccccc2OC)n2cccc2)cc1 (stereo not drawn)	10	54*	10	-11
OCC1(Cc2ccccc2)CCCN(Cc2ccn[nH]2)C1 (stereo not drawn)	-13	0	14	3
Cc1cccn2cc(CCNC(=O)c3cccs3)nc12	x	x	-5	x
